# Assay results published in PubChem BioAssay (Tox21).
# Records with an inconclusive call do not appear. Unmarked numbers belong to inactive results. Activity calls are given as the source filed them. The call rests on the fitted dose curve; in most records, active means well fitted activation curve with a large enough effect in the signal ratio in the repeat runs (not every such curve was filed as active); inconclusive means weak or mixed curves, or effect the other way; inactive means no such curve, though single readings can be large or run the other way; the % refers to the signal ratio.
# Molecular target: Peroxisome proliferator-activated receptor gamma (Homo sapiens) (UniProt P37231)
# Test: qHTS assay to identify small molecule agonists of the peroxisome proliferator-activated receptor gamma (PPARg) signaling pathway (AID 743094)
# Conditions: HEK293H PPARg-UAS-bla, beta-lactamase FRET ratio, 17 h; series mostly up to 57 µM; activation: at the top concentration
# Text: U.S. Tox21 Program National Center for Advancing Translational Sciences [NCATS] NIH Chemical Genomics Center [NCGC] U.S. Environmental Protection Agency [EPA] National Institutes of Environmental Health Sciences [NIEHS] National Toxicology Program [NTP] U.S. Food and Drug Administration [FDA] Tox21 Assay Overview: The peroxisome proliferator-activated receptors (PPARs) are lipid-activated transcription factors of the nuclear receptor superfamily with three distinct subtypes namely PPAR alpha, PPAR delta (also called PPAR beta) and PPAR gamma (PPARg). All these subtypes heterodimerize with Retinoid X receptor (RXR) and these heterodimers regulate transcription of various genes. PPAR-gamma receptor (glitazone receptor) is involved in the regulation of glucose and lipid metabolism. To identify the compounds that activate PPAR-gamma signaling, GeneBLAzer PPAR gamma UAS-bla HEK293H cell line (Invitrogen, Carlsbad, CA, USA) containing a beta-lactamase reporter gene under control of the control of an upstream activator sequence (UAS) stably integrated into HEK293H cells was used to screen Tox21 compound library.
# Tox21 Assay Protocol Summary: PPARg-bla cells were dispensed at 3000 cells/6uL/well in 1536-well black wall/clear bottom plates using a Multidrop Combi (Thermo Fisher Scientific, Waltham, MA) dispenser. After the assay plates were incubated at 37C and 5% CO2 for 5 h, 23 nL of compounds dissolved in DMSO, positive controls or DMSO only was transferred to the assay plate by a Pintool station (Kalypsys, San Diego, CA). The assay plates were incubated at 37C for 17 h. After 1 uL of LiveBLAzerTM B/G FRET substrate was added using a Bioraptr Flying Reagent Dispenser (FRD) workstation (Beckman Coulter, Indianapolis, IN, USA), the plates were incubated at room temperature for 1 h, and fluorescence intensity was measured by an Envision plate reader (PerkinElmer, Shelton, CT).
# On the % scale 0 is the no-effect control and ±100 the full control effect; potency means the concentration at half of the fitted maximal effect.
# Sequence of Peroxisome proliferator-activated receptor gamma (Homo sapiens) (P37231 whole entry, looked up): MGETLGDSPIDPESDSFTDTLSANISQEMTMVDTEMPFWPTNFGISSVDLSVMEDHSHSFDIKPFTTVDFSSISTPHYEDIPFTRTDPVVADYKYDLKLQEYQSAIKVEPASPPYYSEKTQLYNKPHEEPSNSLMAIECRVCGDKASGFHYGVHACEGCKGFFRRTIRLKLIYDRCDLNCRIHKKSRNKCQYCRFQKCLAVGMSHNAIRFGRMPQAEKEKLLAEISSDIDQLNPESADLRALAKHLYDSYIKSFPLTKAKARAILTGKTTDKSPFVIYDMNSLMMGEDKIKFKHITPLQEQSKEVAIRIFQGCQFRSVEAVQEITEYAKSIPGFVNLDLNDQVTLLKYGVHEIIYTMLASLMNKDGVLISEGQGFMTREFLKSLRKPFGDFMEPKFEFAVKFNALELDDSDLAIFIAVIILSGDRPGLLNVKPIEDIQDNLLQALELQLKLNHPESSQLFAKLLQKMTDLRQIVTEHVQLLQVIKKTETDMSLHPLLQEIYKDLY
SMILES,Potency,activation
CCCCCCOC(=O)c1ccc(O)cc1,inactive,
O=[N+]([O-])c1ccccc1Nc1ccccc1,,-5.56%
CCCC1O[C@@H]2C[C@H]3[C@@H]4CCC5=CC(=O)C=C[C@]5(C)[C@H]4[C@@H](O)C[C@]3(C)[C@]2(C(=O)CO)O1 (stereo not given in full),inactive,
O=C1c2ccccc2Cc2ccccc21,,-4.33% [at 78.9 µM]
C=C(C)C(=O)OCC[N+](C)(C)C,,1.37%
Oc1ccc(Cl)cc1Sc1cc(Cl)ccc1O,inactive,
CCCCCCC[N+](CC)(CC)CCCCc1ccc(Cl)cc1,,-9.18% [at 26.2 µM]
O=C(OCC1CO1)C1CCCCC1C(=O)OCC1CO1 (stereo not given),,-7.57%
OCCCCCCCCCCCCBr,,-13.9% [at 78.9 µM]
CCc1oc2ccccc2c1C(=O)c1cc(Br)c(O)c(Br)c1,3.01 µM (active),
[O-][n+]1ccccc1SSc1cccc[n+]1[O-],0.674 µM (active),
Cc1nc(-c2ccc3c(c2)CCN(CCC2CCC(NC(=O)/C=C/c4ccc(F)cc4)CC2)CC3)no1 (stereo not given),24.6 µM (active),
O=C(NOCC1CC1)c1ccc(F)c(F)c1Nc1ccc(I)cc1Cl,,-5.99%
CC(=O)OCC(C)OC(C)=O (stereo not given),,5.03%
CCC1OCC(COc2ccc(Oc3ccccc3)cc2)O1 (stereo not given),,4.35%
CCCCCOC(=O)CCCC,,-2.28%
C1CCCC1,,0.715%
N=C1C=CC(=C(c2ccc(N)cc2)c2ccc(N)cc2)C=C1,,7.67%
O=Cc1cc(O)ccc1Br,,-13.4% [at 78.9 µM]
CCCCCCCCCCCCCCCC[N+](C)(C)CCN(Cc1ccc(OC)cc1)c1ncccn1,,-5.78% [at 26.2 µM]

SMILES,Potency,activation
N/C(=N\N=C\c1ccc(Cl)cc1)N/N=C/c1ccc(Cl)cc1,,-5.19%
CCC(C)(C)C1CCCCC1OC(C)=O (stereo not given),,-0.32%
C[C@H]1[C@H]2CC[C@H]3[C@@H]4CC=C5C[C@@H](N(C)C)CC[C@]5(C)[C@H]4CC[C@]23CN1C,,-2.05%
O=C1CCCCCN1SSN1CCCCCC1=O,,-5.86%
COc1cc(-c2nc(NC(=O)c3cc4cc(C)cc(C)c4n3CC(=O)O)sc2CCC2CCCCC2)c(OC)cc1Cl,35.7 µM (active),
O=C1Cc2cc(CCN3CCN(c4nsc5ccccc45)CC3)c(Cl)cc2N1,inactive,
CCCC/C=C/CCCCO,,4.44%
Cc1ccc(O)c(C(C)(C)C)c1,,0.4%
Clc1ccc2nsnc2c1NC1=NCCN1,,0.354%
O=C(O)c1ccc(Cl)c(Cl)c1,,-5.46%
CCCCCCCCCCC=O,,-0.676% [at 78.9 µM]
Cc1cccc(CN2CCN(C(c3ccccc3)c3ccc(Cl)cc3)CC2)c1 (stereo not given),,-0.39% [at 26.2 µM]
C[C@@H]1C[C@H]2[C@@H]3CCC4=CC(=O)C=C[C@]4(C)[C@@]3(Cl)[C@@H](O)C[C@]2(C)[C@@]1(OC(=O)c1ccco1)C(=O)CCl,,-8.56% [at 26.2 µM]
CCN(C(=O)N(CC)c1ccccc1)c1ccccc1,,1.97%
COc1ccc(-c2ccc3cc(C(=O)O)ccc3c2)cc1C12CC3CC(CC(C3)C1)C2,,-0.315%
COc1cc(/C=C/C(=O)O[C@H]2CC[C@]34C[C@]35CC[C@]3(C)[C@@H]([C@H](C)CCC=C(C)C)CC[C@@]3(C)[C@@H]5CC[C@H]4C2(C)C)ccc1O,,10.3%
Oc1cccc2cc3cccc(O)c3c(O)c12,,-4.09% [at 78.9 µM]
ON=C1CCCC1,,-1.54% [at 78.9 µM]
CCCCCCCCNC(C)C(O)c1ccc(SC(C)C)cc1 (stereo not given),,-1.92%
Cc1cc(O)c2ccccc2c1O,,-5.47%
